Screens deposited in PubChem BioAssay by several laboratories.
Only some compounds are listed: those with a hit (about 3.2% of all), similar ones and a draw of the others.
rCAG binder – binders of r(CAG) RNA repeats, primary screen, biochemical, fluorescence. 370,000 compounds, 1.3% hits. r(CAG) RNA repeat, TO-PRO-1 dye displacement fluorescence. AID 651821, 2012. inhibition, % at 3 µM;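 active means inhibition above the plate cutoff, the mean of all test compounds on that plate plus 3 SD, cut at about 35% in these data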;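 further: higher means more dye released from RNA so lower well fluorescence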
NadD block – inhibitors of S. aureus NadD, primary screen, biochemical, colorimetric, uHTS; Nicotinate-nucleotide adenylyltransferase NadD (Staphylococcus aureus N315); purified NadD enzyme, colorimetric absorbance read-out; 360,000 compounds, 0.78% hits; inhibition, % at 20 µM; in the data active means inhibition above about 26%
MsrA inh – bovine MsrA enzyme inhibitors, primary screen, biochemical, absorbance, HTS; Methionine sulfoxide reductase A (Bos taurus); purified bovine MsrA, absorbance read-out; inhibition, % at 15.5 µM; 360,000 compounds, 0.75% hits; AID 651718, 2012; in the data active means inhibition above about 4.5%
DSG3 Ab inh – inhibitors of pemphigus antibody binding to DSG3, primary screen, biochemical, bead-based, flow cytometry, scFv-GFP; Desmoglein-3 (Homo sapiens), P32926; DSG3-coupled beads, scFv-anti-DSG3-GFP binding; active compounds read low; binding (percent of control), % at 10 µM; 310,000 compounds, 0.48% hits;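 active means binding more than 3 SD below its plate's average and above zero; inconclusive means below that plate limit but binding exactly zero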;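 further: hits lower antibody fragment binding to DSG3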
Target sequence (P32926 whole entry, looked up, the tested form may be a part): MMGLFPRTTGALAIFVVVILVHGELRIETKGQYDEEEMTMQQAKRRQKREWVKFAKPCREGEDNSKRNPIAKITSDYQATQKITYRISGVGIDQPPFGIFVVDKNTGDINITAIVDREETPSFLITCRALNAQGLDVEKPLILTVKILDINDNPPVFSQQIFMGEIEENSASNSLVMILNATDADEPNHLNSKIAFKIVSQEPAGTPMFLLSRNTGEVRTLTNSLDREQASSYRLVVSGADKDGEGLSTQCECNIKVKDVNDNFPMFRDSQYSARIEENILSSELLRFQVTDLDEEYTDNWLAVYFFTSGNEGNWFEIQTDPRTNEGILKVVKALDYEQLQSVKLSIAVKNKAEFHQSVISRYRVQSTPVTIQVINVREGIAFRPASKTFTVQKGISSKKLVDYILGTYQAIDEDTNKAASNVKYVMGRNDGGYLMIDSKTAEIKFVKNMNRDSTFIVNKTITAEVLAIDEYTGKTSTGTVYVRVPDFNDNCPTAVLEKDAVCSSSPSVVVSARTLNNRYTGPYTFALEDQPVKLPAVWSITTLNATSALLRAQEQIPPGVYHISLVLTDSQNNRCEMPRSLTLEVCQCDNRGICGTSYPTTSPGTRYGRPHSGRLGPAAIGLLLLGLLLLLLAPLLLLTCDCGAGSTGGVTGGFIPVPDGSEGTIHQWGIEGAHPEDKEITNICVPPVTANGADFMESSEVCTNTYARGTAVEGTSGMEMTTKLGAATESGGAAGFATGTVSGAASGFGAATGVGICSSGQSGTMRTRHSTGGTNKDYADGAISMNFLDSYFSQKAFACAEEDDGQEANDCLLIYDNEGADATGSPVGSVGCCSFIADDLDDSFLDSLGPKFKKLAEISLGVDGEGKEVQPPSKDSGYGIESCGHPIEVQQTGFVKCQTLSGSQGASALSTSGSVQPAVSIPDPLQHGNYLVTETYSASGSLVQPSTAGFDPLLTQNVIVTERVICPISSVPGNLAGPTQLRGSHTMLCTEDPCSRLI
DAGLB inh – DAGLB lipase inhibitors, primary screen, biochemical, fluorescence, HTS. HEK293T DAGLB membrane lysate, EnzChek fluorogenic substrate. Diacylglycerol lipase-beta (Homo sapiens), Q8NCG7. inhibition, % at 5.17 µM. AID 504411, 2011. 340,000 compounds, 0.059% hits; in the data active means inhibition above about 34%
MsrA act – bovine MsrA enzyme activators, primary screen, biochemical, absorbance, HTS. Methionine sulfoxide reductase A (Bos taurus). purified bovine MsrA, absorbance read-out. 360,000 compounds, 0.3% hits. activation, % at 10.6 µM; in the data active means activation above about 7.5%
MsrA act confirm – bovine MsrA activators, retest, confirmation, biochemical, absorbance, HTS. 1,000 compounds, 12% hits. activation, % at 10.6 µM. shares compounds with MsrA act. purified bovine MsrA, absorbance read-out; in the data active means activation above about 4%;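 further: enzyme coupled to thioredoxin and thioredoxin reductase with NADPH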
Of the large screens only hits and unclear results are named; the others gave an inactive call (follow-up assays come after a bar, where shown); ! = not active in a repeat.

CC(=O)Nc1ccc2c(=O)n(-c3ccccc3)sc2c1	DSG3 Ab inh 48, MsrA act 7.7 | MsrA act confirm inactive
Nn1c(SCC(=O)NC2CCCc3ccccc32)nnc1-c1cccs1 (stereo not drawn)	MsrA act 8.7 (no result: DSG3 Ab inh) | MsrA act confirm inactive
CC(C(=O)N1CCN(Cc2ccccc2)CC1)n1ncn2cccc2c1=O (stereo not drawn)	none
COc1ccc(-c2nnc(SCC(=O)NC(=O)NCc3ccccc3)o2)cc1	MsrA act 9.7 | MsrA act confirm inactive
Cc1ccccc1CS(=O)(=O)Cc1ccc(C(=O)Nc2cccc(C)c2C)o1	none (no result: NadD block, MsrA inh, DSG3 Ab inh, DAGLB inh, MsrA act)
COCC(=O)N[C@H]1C=C[C@@H](CC(=O)OC)O[C@@H]1CO	none (no result: NadD block, DSG3 Ab inh, DAGLB inh, MsrA act)
CCOc1ccc(-c2cccc(NC(=O)COc3ccccc3)c2)nn1	MsrA act 8.8 (no result: rCAG binder, MsrA inh) | MsrA act confirm inactive
CC(NC(=O)c1ccc(CS(=O)(=O)c2ccc(Cl)cc2)o1)c1ccc2c(c1)OCCO2 (stereo not drawn)	MsrA act 8.6 | MsrA act confirm inactive
S=c1[nH]ccc2ccccc12	MsrA act 9.8 | MsrA act confirm inactive
CC(C)(C)c1ccc(CC(=O)N2CCC2(C)C(=O)NS(=O)(=O)c2ccc(C#N)cc2)cc1 (stereo not drawn)	none (no result: DSG3 Ab inh, DAGLB inh)
Cc1ccc2[nH]c3c(c2c1)CN(C(=O)CN1CCN(c2ccccn2)CC1)CC3	MsrA act 10 | MsrA act confirm 4.0
COc1cc(NC(=O)c2cc(-c3cc(F)ccc3OC(C)C)n[nH]2)cc(OC)c1OC	MsrA act 9.4 (no result: DSG3 Ab inh, DAGLB inh) | MsrA act confirm inactive
COc1ccc(S(=O)(=O)N2CCN(C(=S)NC3CCCCC3)CC2)cc1	MsrA act 8.0 | MsrA act confirm inactive
Cc1ccc(NC(=O)C(C)c2ccc([N+](=O)[O-])cc2)cc1Cl (stereo not drawn)	MsrA act 20 | MsrA act confirm inactive
O=C(NC1CCCCN(Cc2ccc(Cl)cc2)C1=O)c1ccc(F)c(F)c1 (stereo not drawn)	none (no result: NadD block, MsrA inh, DSG3 Ab inh, DAGLB inh, MsrA act)
O=C1[C@H]2C[C@@]3(n4ccc5ccccc54)c4ccccc4N(S(=O)(=O)c4ccccc4)[C@H]3N2C(=O)CN1Cc1ccccc1	none (no result: NadD block, MsrA inh, DSG3 Ab inh, DAGLB inh, MsrA act)
Cc1ccc(C)c(N2CCN(S(=O)(=O)c3c(C(=O)N4CCCCC4)c(C)n(C)c3C)CC2)c1	MsrA act 8.2 | MsrA act confirm inactive
C/C(=N/NC(=O)c1ccncc1)c1ccccc1	none
COc1ccc(C(=O)N2CCC(C)(C(=O)O)C2)cc1OC (stereo not drawn)	none (no result: DSG3 Ab inh, DAGLB inh)
COc1cc(C(=O)Oc2cccnc2)cc(OC)c1OC	none
CN(C)[C@@H]1CCN(c2cccc3c2S(=O)(=O)N2CC[C@@H](C2)O3)C1	none (no result: NadD block, MsrA inh, DSG3 Ab inh, DAGLB inh, MsrA act)
O=C1/C(=C\c2ccco2)SC(=S)N1Cc1ccccc1	none
CCOC(=O)[C@]12CCC=C1N(Cc1ccco1)C(=O)[C@H](CC(=O)N1CCCC1)C2	none (no result: DSG3 Ab inh, DAGLB inh)
O=C(NC(=O)c1cccc(F)c1)OC[C@@H]1CCCN2CCCC[C@H]12	MsrA act 8.8 | MsrA act confirm inactive
CN(CCCC1CCCC1)C(=O)c1cc(COc2ccc(F)cc2F)on1	MsrA act 9.1 | MsrA act confirm inactive
CCOc1ccc(-n2c(COc3ccccc3)nnc2SCC(=O)Nc2ccc(OCc3ccccc3)cc2)cc1	none (no result: NadD block, MsrA inh, DSG3 Ab inh, DAGLB inh, MsrA act)
COc1ccccc1OC(=O)c1ccc2nsnc2c1	MsrA act 16 | MsrA act confirm inactive
Cc1cccc(N(CC(=O)NC2CCCC2)C(=O)CCCC(=O)Nc2ccccn2)c1	MsrA act 7.7 | MsrA act confirm inactive
Cc1nn(C)c(C)c1CN(C)C(=O)C1(C)CC1(Br)Br (stereo not drawn)	MsrA act 9.6 | MsrA act confirm inactive
O=C(NCCN1CCOCC1)c1ccccc1Cl	MsrA act 17 | MsrA act confirm inactive
O=C(Nc1ccc2c(c1)OCCO2)C(c1cc2ccccc2o1)N1CCN(C/C=C/c2ccccc2)CC1 (stereo not drawn)	MsrA act 16 (no result: DSG3 Ab inh, DAGLB inh) | MsrA act confirm inactive
O=C1N[C@@H](Cc2ccccc2)COC(=O)[C@H](Cc2ccc(F)cc2)C/C=C\C[C@H]1CC(=O)N(CCO)Cc1ccccc1	MsrA act 19 | MsrA act confirm inactive
COc1cc(C(=O)Oc2cc(C)cc(C)c2)cc(OC)c1OC	MsrA act 8.8 | MsrA act confirm inactive
COc1ccccc1NC(=O)c1ccc2nsnc2c1	none
COC(=O)c1cccc(N2C(=O)C[C@](Sc3ccc(OC)cc3)(C(=O)N3CCOCC3)[C@H]2c2ccc(OC)cc2)c1	none (no result: NadD block, MsrA inh, DSG3 Ab inh, DAGLB inh, MsrA act)
COc1ccccc1C(=O)NCCC(=O)NCCCSc1ccccc1	MsrA act 9.8 | MsrA act confirm inactive
CCOc1cc(/C=N/NC(=O)c2cccnc2)ccc1OCC(N)=O	none
O=c1c2ccccc2sn1-c1ccccc1	DSG3 Ab inh inconclusive, MsrA act 12 | MsrA act confirm 13
O=C(NCc1ccccc1)C1C(c2ccc3c(c2)OCO3)=Nc2ccccc2N1C(=O)c1ccco1 (stereo not drawn)	none (no result: NadD block, DSG3 Ab inh, DAGLB inh, MsrA act)
O=C(CSc1nnc(-c2cccs2)o1)Nc1cccc2ccccc12	none (no result: NadD block, MsrA inh, DSG3 Ab inh, DAGLB inh, MsrA act)
O=c1c2ccccc2sn1-c1cccc(Cl)c1	DSG3 Ab inh 40, MsrA act 12 | MsrA act confirm 5.8
C[C@H]1CCCN1c1cccc2c1S(=O)(=O)N(C1CC1)CCCO2	none (no result: NadD block, MsrA inh, DSG3 Ab inh, DAGLB inh, MsrA act)
CC(CCN1CCC(C(O)(c2ccccc2)c2ccccc2)CC1)Oc1ccc(OC(F)(F)F)cc1 (stereo not drawn)	none (no result: NadD block, MsrA inh, DSG3 Ab inh, DAGLB inh, MsrA act)
CN1CCN(C(=O)CN(c2cccc(Cl)c2)S(=O)(=O)c2ccccc2)CC1	MsrA act 11 | MsrA act confirm inactive
CC(=O)N1CCN(c2cc(C)nc3nc(C)nn23)CC1	none (no result: NadD block, MsrA inh, DSG3 Ab inh, DAGLB inh, MsrA act)
CC1=C(C(=O)OCC(C)C)C(c2cccc(F)c2)N2C(=O)C(C)SC2=N1 (stereo not drawn)	none
CCC(=O)Nc1cc(-c2nn3c(C)nnc3s2)ccc1C	none
O=C(CCNS(=O)(=O)c1ccc(Br)cc1)NCC(c1cccs1)N1CCOCC1 (stereo not drawn)	none
CCCCN(C)C(=O)c1cc2cc3ccc(OC)cc3nc2o1	MsrA act 17 | MsrA act confirm inactive
COC(=O)C1=C(C(=O)OC)SC(=C2C(=S)C(C)(C)N(C(=O)C(C)C)c3ccccc32)S1	none
Cn1cccc1CC(=O)NN=C/C=C\c1ccco1	none (no result: NadD block, MsrA inh, DSG3 Ab inh, DAGLB inh, MsrA act)
O=S1(=O)N[C@H](Cc2ccccc2)COc2cc(F)ccc21	none (no result: NadD block, DSG3 Ab inh, DAGLB inh, MsrA act)
COc1ccc(-c2cc(-c3nnc(SCC(=O)Nc4nccs4)n3N)[nH]n2)cc1	none (no result: NadD block, MsrA inh, DSG3 Ab inh, DAGLB inh, MsrA act)
